We go through 39 compounds from PubChem BioAssay (NCATS).

Results filed as inconclusive are left out. Activity calls are given as the source filed them. Calls come from the whole dose curve; as a rule, active = well fitted curve in either direction with a large enough effect (not every such curve was filed as active); inconclusive = small, poorly fitted or top-dose-only effect, or another doubt; inactive = flat fitted curve, though single readings scatter.
% is set by controls: 0 for no effect and ±100 for the full control effect.

A short description of the assay: Stat Signaling Pathway (AID 446).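 Note: ME-180 cervical cancer cells given 40 pM IL-6 alongside compound; SIE-controlled beta-lactamase reporter measured as 460/530 nm FRET emission ratio.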 Particulars: ME-180 SIE beta-lactamase reporter, IL-6 stimulated, 5 h; at 17.2 µM (top of the series) unless noted. The method, boiled down: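 ME-180 SIE-bla cells; overnight plating; cpd + IL-6 40 pM, 5 h, 37 C; LiveBLAzer 2.5 h RT; 460/530 nm emission ratio. Normalized to 300 pM IL-6 and 125 nM JAK inhibitor controls.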
For `O=C1C2ON(c3ccccc3)C(c3cccnc3)C2C(=O)N1c1ccccc1` (centres undefined), the activity, negative = inhibition was 1.24% (inactive).
Take `COc1ccc(-c2oc3ncn4nc(Cc5ccccc5)nc4c3c2-c2ccc(OC)cc2)cc1`: the activity, negative = inhibition is -13.3% (inactive).
Turning to `O=C(O)c1cc2sccc2s1`, the activity, negative = inhibition is 2.27% (inactive).
Turning to `Cc1cccc(N2C(=O)CC(N3CCN(Cc4ccc(Cl)cc4)CC3)C2=O)c1` (centres undefined), the activity, negative = inhibition was 1.94% (inactive).
For `COCCN(Cc1ccccc1)P(=O)(O)c1ccccc1OCC(=O)O`, the activity, negative = inhibition is 2.47% (inactive).
Next, `S=c1[nH]nc(-c2ccco2)n1Cc1ccccc1`: 21.7% (inactive); `CCOC(=O)c1c(C)n(C)c2ccc(OC)c(NC(=O)CN3CCCCC3)c12`: -0.178% (inactive); `C=CCN1C(=O)CC(C(=O)NC)SC1=Nc1ccc(C(=O)OCC)cc1` (centres undefined): -3.3% (inactive).
To `CC(=O)Nc1ccc(OC(=O)CC2SC(=O)NC2=O)cc1` (centres undefined) belongs 5.85% (inactive); to `CCSc1nnc(N(CCC(=O)O)CCC(=O)O)s1`, -4.16% (inactive); to `CCSc1nc(O)c(C2OC(=O)c3c2ccc(OC)c3OC)c(=O)n1-c1ccccc1` (centres undefined), -4.52% (inactive).
Consider `COc1ccc(C(O)C(CN2CCOCC2)c2ccccc2)cc1` (centres undefined), for which the activity, negative = inhibition is 8.61% (inactive).
To `O=S(=O)(O)c1nc2ccccc2n1Cc1ccc(Cl)cc1Cl` belongs -9% (inactive).
Consider `CCO/C(C)=N/n1c2nc3ccccc3nc2c2c(=O)n(CC(C)C)c(C)nc21`, for which the activity, negative = inhibition was -8.62% (inactive).
Consider `COc1cccc(C2/C(=C(\O)c3ccc4c(c3)OCCO4)C(=O)C(=O)N2CCCN(C)C)c1OC` (centres undefined), for which the activity, negative = inhibition was 4.4% (inactive).
On to `CCC1CC2(C)NC(=O)c3c(sc4c3CC(C)(C)OC4)N2C1=O` (centres undefined), for which the activity, negative = inhibition is -10.3% (inactive).
In the case of `CCOC(=O)/C(C#N)=C1/SC(CCO)C(=O)N1c1ccccc1` (centres undefined), the activity, negative = inhibition was -3.36% (inactive).
For the compound `O=C(O)c1cnn2c(C(F)(F)F)cc(-c3ccco3)nc12`, the activity, negative = inhibition is 16.2% (inactive).
Regarding `COC(=O)c1c(-n2cnnn2)sc(C)c1C`, the activity, negative = inhibition was 6.13% (inactive).
As for `C=CCNc1nc(NCc2ccccc2)c(C#N)c2c1CN(C)CC2`, the activity, negative = inhibition was 25.2% (inactive).
In the case of `Cc1nc2ccccc2cc1O`, the activity, negative = inhibition was 5.42% (inactive).
Take `Nc1nnnn1/N=C/c1cccc(Oc2ccccc2)c1`: the activity, negative = inhibition was 10.9% (inactive).
In the case of `CCCCC(C(=O)O)C(C)CC(=O)Nc1cccc(C(=O)O)c1` (centres undefined), the activity, negative = inhibition was 12.4% (inactive).
Regarding `CCOC(=O)C1=C(C(C)=O)C(c2cccnc2)C(C#N)=C(N)O1` (centres undefined), the activity, negative = inhibition was -12.3% (inactive).
As to `O=C(NCCOCCOCCNC(=O)c1cccnc1)c1cccnc1`, the activity, negative = inhibition was 3.22% (inactive).
As to `CCOc1ccccc1N1CCN(c2nc3ccccc3nc2C(C#N)C(=O)OC)CC1` (centres undefined), the activity, negative = inhibition is -16.5% (inactive).
As for `CCn1nc(NC(=O)c2cccnc2)c2cc3ccccc3nc21`, the activity, negative = inhibition is -4.62% (inactive).
For the compound `Cc1[nH]nc2cn[nH]c12`, the activity, negative = inhibition was 4.46% (inactive).
As to `Cc1cc(C)n(-c2c(F)c(F)c(CN3CCCCC3)c(F)c2F)n1`, the activity, negative = inhibition was 5.23% (inactive).
Next, `CN(C)CCNC(=O)C12CC3(C)CC(C)(CC(C)(C3)C1)C2`: 8.6% (inactive); `CC(=O)Nc1cc2c(cc1Br)OCCO2`: -0.829% (inactive).
Regarding `c1ccc(CSc2nnc(SCc3ccccn3)s2)nc1`, the activity, negative = inhibition was -4.62% (inactive).
Next, `Cc1ccc(C(=O)C2=C(O)C(=O)N(c3ncccn3)C2c2cccc(Cl)c2)o1` (centres undefined): -7.64% (inactive); `Cc1ccc(NC(=O)c2cc(N3CCOCC3)nc3ccccc23)cc1`: -12.2% (inactive).
Next, `CC(=O)Oc1ccc2c(C)cc(=O)[nH]c2c1`: -3.86% (inactive).
Take `CCOC(=O)CCc1c(C)c(C#N)c2nc3ccccc3n2c1-n1ccnc1`: the activity, negative = inhibition is 14.7% (inactive).
Consider `C=CCn1c(SCc2c(F)c(F)c(F)c(F)c2F)nc(O)cc1=O`, for which the activity, negative = inhibition is -10.5% (inactive).
`Cn1c(/C(C#N)=C/Nc2ccccn2)nc2ccccc21`: the activity, negative = inhibition was 8.51% (inactive).
`Nc1ccc2oc3ncccc3c(=O)c2c1`: the activity, negative = inhibition is -3.84% (inactive).
